The panel holds about 79,000 compounds, 15% with a hit somewhere; the sample as a whole holds those more often. Active and inactive are the calls of the source. Rule as the data show it: active = growth inhibition above about 70%; inactive = the rest.
Test: NCI Yeast Anticancer Drug Screen. Data for the rad50EPP+ strain (AID 151);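 also: 0% = growth of vehicle-treated control cultures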
Settings: S. cerevisiae rad50 mutant strain, hits give high values
Description: Growth inhibition of yeast strains with defined genetic alterations is measured as a screen for potential anti-cancer activity. Selected strains with alterations in DNA damage repair or cell cycle control were exposed to compounds and growth inhibition was measured relative to vehicle treated controls. The strain used in this assay is rad50EPP+

Measured: growth inhibition

O=C(NCCCCN(CCCNC(=O)C(F)(F)F)Cc1ccccc1)C(F)(F)F
inactive: at 1.2 µM 5% | at 3.7 µM -6% | at 11.0 µM 4% | at 33.0 µM -2% | at 100.0 µM -18%

COC(=O)/C(C#N)=C\NC(=S)C(N)=S
inactive: at 1.2 µM -24% | at 3.7 µM -24% | at 11.0 µM 2% | at 33.0 µM 64%
active: at 100.0 µM 97%

O=C(Cc1ccccc1)NN1C(=O)C(Cl)C1c1cc(Br)cc(Br)c1O (stereo not given)
inactive: at 1.2 µM -6% | at 3.7 µM 1% | at 11.0 µM 29% | at 33.0 µM 56% | at 100.0 µM 59%

CC1(C)CC(=O)C(C=NC(=S)C(N)=S)=C(O)C1
inactive: at 1.2 µM -43% | at 3.7 µM -49% | at 11.0 µM -46% | at 33.0 µM -51% | at 100.0 µM -25%

CSc1nc(-c2ccccc2)nc(=[N+]2CCOCC2)s1
inactive: at 1.2 µM 27% | at 3.7 µM 56%
active: at 11.0 µM 77% | at 33.0 µM 89% | at 100.0 µM 93%

O=C(NO)c1coc2ccccc2c1=O
inactive: at 1.2 µM -2% | at 3.7 µM -6% | at 11.0 µM -3% | at 33.0 µM -5% | at 100.0 µM -1%

COc1ccc2nc(CCc3ccccc3)ccc2c1
inactive: at 1.2 µM -7% | at 3.7 µM -9% | at 11.0 µM 11% | at 33.0 µM 26% | at 100.0 µM 34%

COc1ccccc1/C=C\C(=O)C1COCN1 (stereo not given)
inactive: at 1.2 µM 11% | at 3.7 µM 20% | at 11.0 µM 42%
active: at 33.0 µM 73% | at 100.0 µM 92%
